Activity calls are given as the source filed them. How the source made its calls: active means hit-call score of the fitted dose curve at least 0.9, where 1 is the maximum; inactive means score below 0.9.

This assay in a line: APR_HepG2_StressKinase_24hr: Apredica 24-hour HepG2 Assay for Stress Kinase (AID 2282922). The following applies: HepG2 stress kinase (phospho-c-Jun) imaging, actives raise or lower the signal. The method, then:
APR_HepG2_24hr is a cell-based, multiplexed-readout assay that uses HepG2, a human liver cell line, with measurements taken at 24 hours after chemical dosing in a 384-well plate.APR_HepG2_StressKinase_24hr is one of 10 assay component(s) measured or calculated from the APR_HepG2_24hr assay. It is designed to make measurements of enzyme activity, a form of enzyme reporter, as detected with fluorescence intensity signals by HCS Fluorescent Imaging technology.Data from the assay component APR_HepG2_StressKinase_24hr was analyzed into 1 assay endpoint. This assay endpoint, APR_HepG2_StressKinase_24hr, was analyzed with bidirectional fitting relative to DMSO as the negative control and baseline of activity. Using a type of enzyme reporter, measures of protein for gain or loss-of-signal activity can be used to understand the signaling at the pathway-level as they relate to the gene . Furthermore, this assay endpoint can be referred to as a primary readout, because this assay has produced multiple assay endpoints where this one serves a signaling function. To generalize the intended target to other relatable targets, this assay endpoint is annotated to the cell cycle intended target family, where the subfamily is stress response.
Cells were treated with dimethyl sulfoxide (DMSO) as a solvent control at a final concentration of 0.5% v/v or with compounds in DMSO with a resulting final DMSO concentration of 0.5% v/v. Compound treatment was done at concentrations of 0.39, 0.78, 1.56, 3.12, 6.24, 12.5, 25, 50, 100, and 200 uM in duplicate on each plate. Cells were treated with compounds for 1, 24, or 72 hr. Carbonyl […] m-chloro-phenylhydrazone (CCCP) and taxol were used as positive controls for mitochondrial function and cytoskeletal stability, respectively; DMSO served as the negative control for this experiment. Cells were fixed by the direct addition of 50 uL formaldehyde in Hank's Balanced Salt Solution (HBSS) to a final concentration of 3.7%. After incubation in the fixation medium for 30 min at room temperature (293-298 K), cells were rinsed twice with HBSS and treated with cell permeabilization buffer (16 uL of 0.5% Triton X-100) for 10 min at room temperature (293-298 K) before labeling. For mitochondrial membrane potential and mitochondrial measurements, pre-fixed cells were incubated with 50 uL of MitoTracker Red CMXRos (Invitrogen) at a concentration of 250 nM for 30 min before fixation. In the remaining cases, post-fixed cells were labeled by incubation with a multiplexed mixture of primary antibodies in HBSS for 60 min at room temperature (293-298 K) to detect immunoreactivity of c-Jun (1:500), phospho-histone H3 (1:100), phospho-histone H2A.x (1:200), p53 (1:400), alpha-tubulin (1:200) and Hoechst 33342 (2 ug/mL). Cells were labeled for multiplexed imaging on two separate plates: a) Hoechst 33342, MitoTracker Red, phospho-histone H3, and alpha-tubulin, and b) Hoechst 33342, phospho-histone H2A.x, and c-Jun. A final rinse with HBSS (50 uL) was performed before analysis. The primary and secondary antibodies for the proteins were phospho-histone H3 (rabbit anti-phospho-histone H3 and FITC-donkey anti-rabbit IgG), phospho-histone H2A.x (mouse anti-phospho-histone H2A.x and FITC-donkey anti-mouse IgG), c-Jun (rabbit anti-phospho-c-Jun and Cy3-donkey anti-rabbit IgG), p53 (sheep anti-p53 and Cy5-donkey anti-sheep IgG), alpha-tubulin (mouse anti-alpha-tubulin and Cy5-donkey anti-mouse IgG). These antibodies are available as the CellCiphr HepG2 assay kit (Millipore).Digital images of each well were captured using a Cellomics ArrayScan VTI (Thermo Scientific Cellomics) (0.8 NA objective, 0.63x optical coupler, and XF-93 filter set) at 20x magnification. The images were acquired using the autofocus feature of the ArrayScan instrument, which entails the following steps. First, the camera focuses on channel 1 (Hoechst 33342), where nuclei are identified. Second, a Z offset of 1 um is used for capturing mitochondria (MitoTracker Red). […]
Regarding `CC1=C(/C=C/C(C)=C/C=C/C(C)=C/C(=O)O)C(C)(C)CCC1`, the outcome was inactive.
Take `C=C(C)C(=O)OCCC(F)(F)C(F)(F)C(F)(F)C(F)(F)C(F)(F)C(F)(F)F`: the call was inactive.
On to `CCC(=C(c1ccc(O)cc1)c1ccc(OCCN(C)C)cc1)c1ccccc1`, for which the compound was called inactive.
With `NC(=O)N1C(=O)C(C(=O)c2cc(Cl)cs2)c2cc(F)c(Cl)cc21` (stereo not given), the compound was classed as inactive.
For `CCCCC[C@H](O)CC(=O)CCc1ccc(O)c(OC)c1`, the call was inactive.
Take `CCCCCCCCCCCCCCCS(=O)(=O)Oc1ccccc1`: the outcome was inactive.
`CN1CCC[C@H]1c1cccnc1`: the compound was classed as inactive.
For `COc1ccc([N+](=O)[O-])cc1N`, the result was inactive.
For `OC1CCCCC1`, the compound was called inactive.
For the compound `CCc1ccc(CCOc2ccc(CC3SC(=O)NC3=O)cc2)nc1` (stereo not given), the outcome was inactive.
For `CC(=O)CC(C)(C)O`, the half-maximal activity concentration (AC50) was 100 µM (active).
`CC(=O)NC1(c2cccc(F)c2)CCN(CC[C@@]2(c3ccc(Cl)c(Cl)c3)CN(c3ccccc3)C(=O)CO2)CC1`: the compound was called inactive.
For `CC(C)(C)CC(C)(C)c1ccc(O)c(-n2nc3ccccc3n2)c1`, the compound was classed as inactive.
For the compound `COc1cc(CCC(=O)CC(=O)CCc2ccc(O)c(OC)c2)ccc1O`, the compound was classed as inactive.
As for `CC(C)(C)c1cccc(C(C)(C)C)c1O`, the compound was called inactive.
With `Cc1cc(C)c(O)c(C)c1`, the result was inactive.
Still for that read-out and setting: to `CN1CCN(c2ccccc2/C=C2\SCCN(c3ccc(Cl)c(Cl)c3)C2=O)CC1` belongs “inactive”; to `CN(C)C=O`, “inactive”.
`O=[N+]([O-])c1ccc(O)cc1`: the result was inactive.
`c1ccc2c(c1)Cc1ccccc1-2`: the outcome was inactive.
Same read-out and setting: with `CC(C)CCCCCCOC(=O)CCCCC(=O)OCCCCCCC(C)C` the entry was “inactive”; with `NC(=O)N(O)[C@@H]1C=C[C@H](Oc2cccc(Oc3ccc(F)cc3)c2)C1`, “inactive”.
The same measure, in the same setting: with `CCN(CC)CCNc1ccc(CNC=O)c2sc3ccc(OC)cc3c(=O)c12` the entry was “inactive”.
Take `Oc1cc2ccccc2c2ccccc12`: the half-maximal activity concentration (AC50) was 121 µM (active).
Turning to `CC[C@H](C)[C@@H](C(=O)O)n1sc2ccccc2c1=O`, the result was inactive.
In the case of `CC(O)CO` (stereo not given), the compound was called inactive.
`O=C(/C=C/c1ccc(O)cc1)CC(=O)/C=C/c1ccc(O)cc1`: the AC50 was 100 µM (active).
As for `COC(=O)CCCCC(=O)OC`, the compound was called inactive.
In the case of `CCCCCCCCCCCCN1CCCC1=O`, the outcome was inactive.
As to `Cc1cc(CCN2CCN(c3nsc4ccccc34)CC2)cc2c1NC(=O)CC2(C)C`, the compound was called inactive.
In the case of `OCCC(F)(F)C(F)(F)C(F)(F)C(F)(F)C(F)(F)C(F)(F)C(F)(F)C(F)(F)F`, the AC50 is 29.2 µM (active).
`CCCCCCCC(=O)O`: the compound was called inactive.
`CC#C[C@]1(O)CC[C@H]2[C@@H]3CCC4=CC(=O)CCC4=C3[C@@H](c3ccc(N(C)C)cc3)C[C@@]21C`: the outcome was inactive.
Turning to `COCC(C)O` (stereo not given), the compound was called inactive.
Turning to `CC(C)(C)c1ccc(O)c(C(C)(C)C)c1`, the half-maximal activity concentration (AC50) was 48.3 µM (active).
As to `O=c1c(-c2ccc(O)cc2)coc2cc(O)ccc12`, the call was inactive.
Regarding `C[C@@H]1C[C@H]2[C@@H]3CCC4=CC(=O)C=C[C@]4(C)[C@@]3(F)[C@@H](O)C[C@]2(C)[C@@]1(O)C(=O)COP(=O)(O)O`, the call was inactive.
On to `CCCCCCCCC(=O)O`, for which the compound was called inactive.
Consider `O=C(OCCOCCOC(=O)c1ccccc1)c1ccccc1`, for which the result was inactive.
As for `CCCCCCCCOC(=O)CCCCCCCCC(=O)OCCCCCCCC`, the result was inactive.

For the origin of these results see PubChem BioAssay (EPA / NIEHS).
